# High-throughput results (PubChem BioAssay)
# GPR151 activ: activators of human GPR151 | actives 1% (n = 650,000) | PathHunter beta-arrestin GPR151 cells, luminescence | activation, % at 11.2 µM; in the data active means activation above about 4.9%;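 further: 0% = median of compound wells and 100% = cells with positive control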
# TEAD-YAP inh: TEAD-YAP interaction inhibition. HEK-TIYL cells, TEAD-Gal4/YAP UAS-luciferase luminescence. inhibition, % at 9.12 µM. actives 1.4% (n = 640,000). AID 1259422; in the data active means inhibition above about 32%;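 further: 0% = median of test compound wells and 100% = reference inhibitor wells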
# MITF inh: human MITF inhibition, primary screen; O75030; actives 0.91% (n = 650,000); AlphaScreen MITF homodimerization, bead proximity signal; inhibition, % at 2.6 µM; in the data active means inhibition above about 50%;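 further: 0% = vehicle wells with protein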
# Target sequence (O75030 whole entry, looked up): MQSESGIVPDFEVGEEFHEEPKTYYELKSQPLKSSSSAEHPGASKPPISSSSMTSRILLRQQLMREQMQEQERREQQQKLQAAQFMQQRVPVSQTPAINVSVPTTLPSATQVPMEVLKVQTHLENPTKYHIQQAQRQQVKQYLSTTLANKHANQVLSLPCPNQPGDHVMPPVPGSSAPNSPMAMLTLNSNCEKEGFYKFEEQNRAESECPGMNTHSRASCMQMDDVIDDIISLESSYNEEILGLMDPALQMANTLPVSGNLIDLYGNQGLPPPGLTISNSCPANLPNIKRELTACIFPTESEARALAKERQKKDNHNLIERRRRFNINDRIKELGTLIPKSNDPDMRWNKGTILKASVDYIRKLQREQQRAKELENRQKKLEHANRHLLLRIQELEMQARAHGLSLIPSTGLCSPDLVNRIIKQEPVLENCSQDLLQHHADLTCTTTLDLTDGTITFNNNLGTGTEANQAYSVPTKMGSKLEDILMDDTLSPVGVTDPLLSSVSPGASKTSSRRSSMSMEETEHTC
# FBW7 activator: activators of human E3 ligase FBW7; Q969H0; AlphaScreen FBW7–phospho-cyclin E peptide binding, activator screen; normalized activity (activation), % at 26.1 µM; actives 0.13% (n = 650,000); AID 1259310; in the data active means normalized activity above about 1.9%;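 further: purified mutant Fbw7 with reduced substrate affinity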
# GPR151 confirm: confirmation of human GPR151 activators | shares compounds with GPR151 activ | GPR151 PathHunter beta-arrestin cells, luminescence, 90 min; % of EA-reagent control over plate median | activation, % at 11.2 µM | 6,700 tested, under 10 active | AID 1508609;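 active means mean percent activation across replicates above the confirmation screen cutoff of 4.91%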
# GPR119 counter: GPR119 activation, counter-screen for GPR151 activators; shares compounds with GPR151 activ; GPR119 PathHunter beta-arrestin cells, luminescence, 90 min; 0 = compound-well median, 100 = enzyme-acceptor control; activation, % at 11.2 µM; actives 0.3% (n = 6,700); AID 1508611;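 active means mean percent activation in the counterscreen above 29.09%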;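 further: counterscreen on off-target GPR119 to flag nonselective hits from the GPR151 activator screen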
# Numbers without * were called inactive; / = no result given. In the library only some 3.5% were active in any assay of this set; here they are far more common.
SMILES,GPR151 activ,TEAD-YAP inh,MITF inh,FBW7 activator,GPR151 confirm,GPR119 counter
c1ccc2nc3c(nc2c1)c1ccccc1n3CN1CCOCC1,-5,-23,0,0,/,/
COc1cc2[nH]c(=S)n(C3CC3)c(=O)c2cc1OC,1,19,10,0,/,/
COc1ccc(CNc2c3c(nc4nncn24)CCC3)cc1,7.3*,-3,-7,0,-1,-14
O=C(O)CCCCNS(=O)(=O)c1ccccc1C(F)(F)F,9.4*,-13,13,1,-1,-4
N#Cc1ccc(OCCOCCn2cncn2)cc1,0,0,18,0,/,/
N#Cc1cc(-c2nc(Nc3ccc(N4CCOCC4)cc3)ncc2F)cc(N2CCOCC2)c1,-1,4,-2,0,/,/
Cc1cc(I)ccc1NC(=O)Cc1ccccc1,6.1*,4,-2,0,0,-1
O=C(O)c1cc([N+](=O)[O-])cc([N+](=O)[O-])c1N1CCN(CCO)CC1,5.3*,8,17,0,1,8
Nc1cccc(-c2cc(C(=O)O)c3cc(Br)ccc3n2)c1,6.7*,-1,7,0,-1,-12
COc1ccc(NC2=C(C(C)=O)C(c3ccc(N(C)C)cc3)C(C(C)=O)C(C)(O)C2)cc1 (centres undefined),13*,3,1,0,1,13
CCOC(=O)c1c(N)sc(-c2ccccc2)c1C,6.2*,-40,1,0,0,-2
O=C(Nc1nc(-c2ccccc2)cs1)c1ccc(S(=O)(=O)N2CCc3ccccc32)cc1,-2,0,0,0,/,/
O=C(O)C1C2CCC(C2)C1C(=O)Nc1nccs1 (centres undefined),2,-5,-5,0,/,/
O=C(NCc1nc2ccccc2[nH]1)c1ccc2nc(-c3csc4ccccc34)sc2c1,0,-28,-2,0,/,/
O=S(=O)(c1cccc2ccccc12)N1CCN(c2ccc(F)cc2)CC1,19*,-5,0,0,0,-6
COc1ccccc1CNC(=O)c1cnn2c(C)c(Cc3ccc(C)cc3)c(C)nc12,5.6*,-4,-7,0,0,12
O=C(CSCCc1ccccn1)Nc1ccc(I)cc1,5.7*,-25,-14,0,0,4
O=S(=O)(N/N=C/c1cccc(Cl)c1)c1ccc(Cl)cc1,5.2*,-9,15,0,-2,-6
COc1ccc(C(=O)NCCS(=O)(=O)NCCCOC(C)C)cc1,5.2*,-2,3,0,-2,-15
COc1cc(C2Nc3ccccc3NC3=C2C(=O)CC(c2ccccc2)C3)cc(OC)c1O (centres undefined),-1,9,1,0,/,/
COc1ccc(S(=O)(=O)NCCCCCC(=O)O)cc1C(=O)O,8.8*,0,10,0,1,-3
CCCC(c1nnnn1CCOC)N1CCN(c2cccc(C(F)(F)F)c2)CC1 (centres undefined),5.4*,-9,0,0,-1,-11
Cc1noc(C)c1C(=O)N1CCn2c(CO)nnc2C1,-1,-5,-1,0,/,/
CCCC(=O)Nc1c(CC)c(CCC)nc2ccccc12,1,3,5,0,/,/
COc1ccc(NC(=O)c2cc3ccccc3cc2OC)c([N+](=O)[O-])c1,0,-2,-3,0,/,/
SMILES,GPR151 activ,TEAD-YAP inh,MITF inh,FBW7 activator,GPR151 confirm,GPR119 counter
CCOc1ccc2cc(C#N)c(SCC(=O)NC(C)(C)C)nc2c1,7.0*,-2,-1,0,0,6
Cc1ccc(OCC(=O)Nc2ccc3c(c2)OCCO3)c(C)c1,1,-15,7,0,/,/
Cc1cnc(NCCCN2CCCC2=O)nc1NCCCN1CCCC1=O,6.8*,4,10,0,0,-2
Cc1c(C(=O)Nc2ccc(F)cc2Cl)sc2ncn(CC(=O)N3CCCC(C)C3)c(=O)c12 (centres undefined),-2,0,21,0,/,/
O=S(=O)(NCc1cccnc1)c1cccc(Cl)c1Cl,4,-12,6,0,/,/
CC1=C(C)CS(=O)N(C(=O)c2ccccc2)C1 (centres undefined),1,19,6,0,/,/
CCOc1cccc(NC(=O)/C(C#N)=C\c2ccc(OCC(=O)O)c(Br)c2)c1,6.1*,4,-9,0,-1,-9
CCN(C(=O)c1ccc([N+](=O)[O-])cc1Cl)c1ccccc1C,8.6*,-2,8,0,-1,-9
O=C(Nc1nc2ccc(F)cc2s1)c1cccc(Oc2ccccc2)c1,-1,-11,-3,0,/,/
CCOC(=O)C1CCN(C(=O)Cn2cc(C(=O)c3ccccc3)c3ccccc32)CC1,1,-3,23,1,/,/
Cc1cnc(N2CCC(N3CCOCC3)CC2)nc1NCCN(C(C)C)C(C)C,6.7*,1,-9,0,-1,6
O=C(Nc1cc(F)ccc1F)C1CCCN(c2ncnc3c2nc2n3CCCCC2)C1 (centres undefined),8.0*,9,-11,0,-1,-2
CC1=C(C(=O)Nc2ccccc2C)C(c2ccccc2)C(C#N)=C(SCC(=O)Nc2cc(C)ccc2C)N1 (centres undefined),12*,9,6,0,-1,-7
Cn1cnnc1SCCNC(=O)c1ccc(OCC(=O)C2CC2)cc1,6.9*,1,7,0,0,12
COC(=O)c1cc(-c2ccccc2)sc1NC(=O)CN1C(=O)c2ccccc2C1=O,15*,5,6,0,0,2
CC(=O)N(C)c1ccc(NC(=O)/C=C/c2cccc3ccccc23)cc1,-1,1,4,0,/,/
O=C(Nc1cccc(Cl)c1)N1CCN(c2ccc(Nc3cccnc3)nn2)CC1,6.1*,-4,16,0,1,1
COc1ccc(-c2nnc(NC(=O)c3ccccc3C)s2)c(OC)c1,5.8*,1,7,0,1,0
CCCN(CCC)CCCNC(=O)C1CCC(=O)N1C(C)C (centres undefined),1,-10,0,0,/,/
Cc1ccc(-c2ccc(OCCN3CCOCC3)nc2)cc1,1,-23,17,0,/,/
CC(=O)NS(=O)(=O)c1ccc(NC(=O)COc2ccc(Br)cc2)cc1,5.8*,6,7,0,-1,-12
Cc1cc(OCCOCCNCCN)cc(C)c1Cl,-1,6,30,0,/,/
Cc1ccc(C2=C/C(=C/c3ccccn3)C(=O)O2)c(C)c1,5.3*,-44,1,0,2,-9
COc1ccccc1NC(=O)C(=O)NC1CC(C)(C)NC(C)(C)C1,0,-13,13,0,/,/
